PubChem BioAssay (NCI)
The panel holds about 79,000 compounds, 15% with a hit somewhere; the sample as a whole holds those more often. The source made the active and inactive calls. Cut-off read from the data, not from the text of the source: active = growth inhibition above about 70%; inactive = the rest.

assay: NCI Yeast Anticancer Drug Screen. Data for the mlh1 rad18 strain (AID 175); settings: S. cerevisiae mlh1 rad18 strain growth inhibition; at 50.0 µM; stronger effect = higher value
In short: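 Vehicle-treated cultures served as the reference for growth inhibition in a yeast strain carrying DNA damage repair alterations exposed to each compound.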

Compound	growth inhibition
O=[N+]([O-])c1ccc(OCc2ccccc2)c(Cl)c1	30.4% (inactive)
CCC(O)(Cc1ccc(OC)cc1)c1ccc(OC)cc1 (stereo not given)	-11.8% (inactive)
COc1ccc(N=C(N)N=C(N)N)cc1	0% (inactive)
O=C1NC(=O)C(CCI)N1 (stereo not given)	-12.7% (inactive)
C[C@H]1C[C@H]2[C@@H]3CC[C@@]4(OCC4=O)[C@@]3(C)C[C@H](O)[C@]2(F)[C@@]2(C)C=CC(=O)C=C12	0.35% (inactive)
O=C(Nc1ccc(Cl)cc1)c1ccc(Cl)cc1Cl	-0.15% (inactive)
O=C(NO)c1ccc(Cl)cc1Cl	43.7% (inactive)
C(=C1\COC(c2ccccc2)=N1)/c1ccc2c(c1)OCO2	26.9% (inactive)
CC(C)CCCC(C)C1CCC2C3CC=C4CC(OCCC(C)C)CCC4(C)C3CCC12C (stereo not given)	90.4% (active)
O=S(=O)(O)SCC1=NCCCCN1	0.05% (inactive)
Clc1ccc(OCc2nnc3n2N=C(c2ccc(Br)cc2)CS3)cc1	13.6% (inactive)
NC(=S)Cc1ccccn1	6.55% (inactive)
O=C1CC2CCCCC2CC1c1ccccc1 (stereo not given)	-12.2% (inactive)
O=C(OC1CCCCC1)C(=O)OC1CCCCC1	14% (inactive)
BrC1CC1(c1ccccc1)c1ccccc1 (stereo not given)	-0.3% (inactive)
Cc1ccc(N)c(C#N)c1	4.65% (inactive)
C[C@H](C(=O)C12CC3CC(CC(C3)C1)C2)[C@H](O)c1ccccc1	-18.2% (inactive)
CCCCS(=O)(=O)CCC(N)C(=O)O (stereo not given)	-11.5% (inactive)
CC1CC[N+](C)([B-](F)(F)F)CC1 (stereo not given)	11.1% (inactive)
NC(=O)/C(N=Nc1ccccc1)=N\Nc1ccccc1	94.8% (active)

Compound	growth inhibition
Nc1ncnc2c1nnn2CCCCCC(=O)O	-13.9% (inactive)
Nc1ccc(S(=O)(=O)c2ccc(Nc3ccnc4cc(Cl)ccc34)cc2)cc1	12.8% (inactive)
O=C1NC(=O)C(c2cccc(F)c2)N1 (stereo not given)	-7.7% (inactive)
O=C(NNC(=O)c1cccc(Br)c1)c1ccccc1	-3.15% (inactive)
CC(=O)OCC1OCOC2C(COC(C)=O)OCOC12 (stereo not given)	-8.5% (inactive)
C[Si](C)(C)N1N=NC2C(=O)N(c3ccccc3)C(=O)C21 (stereo not given)	-7.4% (inactive)
C=CCCCCCCCCC(=O)NCc1cccnc1	64% (inactive)
CC(=O)c1ccc(CCCCc2ccc([N+](=O)[O-])cc2)cc1	-32% (inactive)
CCOC(=O)/C(=N/Nc1ccc(C)cc1)N1C(=S)C=C(C)NN(C)C1=S	-30.9% (inactive)
NC1=NN(c2ccccc2)C(=O)C1/C(=N\NC(=O)c1cc2ccccc2cc1O)C(=O)Nc1ccc(Cl)c(Cl)c1 (stereo not given)	21.1% (inactive)
Cc1c(C(=O)Nc2ccc(Cl)c(C(F)(F)F)c2)oc2cc(O)ccc2/c1=N\NC(N)=S	-17.4% (inactive)
CCCCC(=O)N/N=C\c1cc(Cl)ccc1[N+](=O)[O-]	1.05% (inactive)
COc1cccc2c1[C@@]1(C)C3C(=O)OC(C)(c4ccccc43)[C@@]1(C)C2=O (stereo not given in full)	9.35% (inactive)
CCOC(=O)c1c(C)nc(C)c(C(=O)OCC)c1-c1ccnc2ccccc12	5.1% (inactive)
CN/N=C(/Cc1occc(=O)c1O)C(=O)Nc1ccc(C)c(C)c1	18.1% (inactive)
CN(C)Cc1cc(C(C)(C)C)cc(CN(C)C)c1O	-0.05% (inactive)
CC(N)C(O)C(C)C(=O)O (stereo not given)	7.35% (inactive)
CC(=O)Oc1ccc2c(c1)CCC1C2CCC2(C)CC(OC(C)=O)CC12 (stereo not given)	-21.8% (inactive)
COC(=O)NC(Nc1ccc(C)cc1)(C(F)(F)F)C(F)(F)F	-4.7% (inactive)
O=C(Nc1ccccc1Cl)OCCOc1ccccc1	14.7% (inactive)
